Assay results reported in PubChem BioAssay (EPA / NIEHS).
Values joined by “and” are separate entries in the source; they are usually repeats but may differ in a detail not shown here. Equal values may be shown once. A structure can be active in one record and inactive in another. Active and inactive are the calls of the source. The calls were made as follows: active = hit-call score of the fitted dose curve at least 0.9, where 1 is the maximum; inactive = score below 0.9.

Legend:
Conditions in all cases: mRNA level, 48 h; actives raise or lower the signal
[1] = read-out: Bcl-2 (BID) gene, BID (gene 637); experiment: LTEA_HepaRG_BID: Life Technologies and Expression Analysis (LTEA) Assay for Bcl-2 (BID) gene using HepaRG (AID 2283476)
In short: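 Cells are plated, cultured 48 h, switched to serum-free induction medium, then dosed 48 h (100 uM top, half-log steps, 0.5% DMSO). RNA is isolated and BID expression read by qRT-PCR.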

[2] = read-out: Caspase-3 (Homo sapiens) (UniProt P42574); experiment: LTEA_HepaRG_CASP3: Life Technologies and Expression Analysis (LTEA) Assay for cysteine-aspartic acid protease (CASP3) using HepaRG (AID 2283477)
In short: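 HepaRG, 48 h exposure, 8 conc. (top 100 uM, half-log steps, duplicate), 0.5% DMSO vehicle; qRT-PCR of CASP3 transcript, housekeeping-normalised (ACTB/GAPDH/POLR2A); bidirectional curve fit vs DMSO baseline.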

[3] = read-out: Cytochrome P450 (CYP24A1), CYP24A1 (gene 1591); experiment: LTEA_HepaRG_CYP24A1: Life Technologies and Expression Analysis (LTEA) Assay for Cytochrome P450 (CYP24A1) using HepaRG (AID 2283478)
In short: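 qRT-PCR read-out: CYP24A1 transcript levels normalized to three housekeeping genes, bidirectional curve fits against 0.5% DMSO baseline. Human HepaRG cells treated 48 h with chemicals at eight concentrations from 100 uM in half-log steps.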

[4] = read-out: cysteine-aspartic acid protease (CASP8), CASP8 (gene 841); experiment: LTEA_HepaRG_CASP8: Life Technologies and Expression Analysis (LTEA) Assay for cysteine-aspartic acid protease (CASP8) using HepaRG (AID 2283480)
In short: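 CASP8 transcript measured by TaqMan qRT-PCR with ACTB/GAPDH/POLR2A normalization, after 48 h chemical exposure of HepaRG cells in serum-free induction medium. Eight concentrations, top 100 uM, half-log steps, 0.5% DMSO vehicle; fits in both directions versus DMSO.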

[5] = read-out: Cytochrome P450 (CYP2B6), CYP2B6 (gene 1555); experiment: LTEA_HepaRG_CYP2B6: Life Technologies and Expression Analysis (LTEA) Assay for Cytochrome P450 (CYP2B6) using HepaRG (AID 2283481)
In short: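 Read-out is CYP2B6 mRNA by TaqMan qRT-PCR, normalized to three housekeeping genes and fitted bidirectionally against 0.5% DMSO baseline. Human HepaRG cells received test chemicals for 48 h, top concentration 100 uM, half-log dilutions.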

[6] = read-out: Cytochrome P450 2C19 (Homo sapiens) (UniProt P33261); experiment: LTEA_HepaRG_CYP2C19: Life Technologies and Expression Analysis (LTEA) Assay for CYP2C19 using HepaRG (AID 2283482)
In short: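 HepaRG, 48 h chemical exposure, 8-pt half-log series from 100 uM in 0.5% DMSO, duplicates. Readout: CYP2C19 mRNA by TaqMan qRT-PCR, housekeeping-normalized. Bidirectional fit vs DMSO baseline; phenobarbital 1mM as induction control.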

[7] = read-out: CYP2C8 (gene 1558); experiment: LTEA_HepaRG_CYP2C8: Life Technologies and Expression Analysis (LTEA) Assay for CYP2C8 using HepaRG (AID 2283483)
In short: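 CYP2C8 expression measured by TaqMan qRT-PCR and normalized to three housekeeping genes. HepaRG cultures were treated for 48 h with an eight-point half-log series topping at 100 uM, vehicle 0.5% DMSO, duplicates; fitted both directions against DMSO.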

[8] = read-out: CYP2C9 (gene 1559); experiment: LTEA_HepaRG_CYP2C9: Life Technologies and Expression Analysis (LTEA) Assay for CYP2C9 using HepaRG (AID 2283484)
In short: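 CYP2C9 transcript level, quantified by TaqMan qRT-PCR against three housekeeping genes, was fitted bidirectionally relative to 0.5% DMSO. HepaRG cultures were treated 48 h, in duplicate, at eight half-log concentrations topping at 100 uM.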

[9] = read-out: CYP2E1 (gene 1571); experiment: LTEA_HepaRG_CYP2E1: Life Technologies and Expression Analysis (LTEA) Assay for CYP2E1 using HepaRG (AID 2283485)
In short: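 Readout is qRT-PCR of CYP2E1 mRNA, normalized to three housekeeping genes and fitted bidirectionally against 0.5% DMSO. HepaRG cells were dosed 48 h at eight concentrations, highest 100 uM with half-log dilutions.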

[10] = read-out: Cytochrome P450 (CYP1A2), CYP1A2 (gene 1544); experiment: LTEA_HepaRG_CYP1A2: Life Technologies and Expression Analysis (LTEA) Assay for Cytochrome P450 (CYP1A2) using HepaRG (AID 2283479)
In short: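 HepaRG, 48 h exposure, top 100 uM, half-log 8-pt, 0.5% DMSO vehicle, duplicates. Readout: TaqMan qRT-PCR of CYP1A2 mRNA, housekeeping-normalized (ACTB/GAPDH/POLR2A). Gain/loss fit relative to DMSO baseline.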

Measured: AC50

Sequence of Caspase-3 (Homo sapiens) (P42574 whole entry, looked up): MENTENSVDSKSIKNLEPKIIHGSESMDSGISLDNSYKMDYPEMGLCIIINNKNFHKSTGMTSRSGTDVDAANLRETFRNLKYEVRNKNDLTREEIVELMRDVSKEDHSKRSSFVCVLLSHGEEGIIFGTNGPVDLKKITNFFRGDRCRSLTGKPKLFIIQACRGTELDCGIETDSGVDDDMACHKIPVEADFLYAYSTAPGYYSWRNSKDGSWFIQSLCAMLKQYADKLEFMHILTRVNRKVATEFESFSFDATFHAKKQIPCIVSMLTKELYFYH
Sequence of Cytochrome P450 2C19 (Homo sapiens) (P33261 whole entry, looked up): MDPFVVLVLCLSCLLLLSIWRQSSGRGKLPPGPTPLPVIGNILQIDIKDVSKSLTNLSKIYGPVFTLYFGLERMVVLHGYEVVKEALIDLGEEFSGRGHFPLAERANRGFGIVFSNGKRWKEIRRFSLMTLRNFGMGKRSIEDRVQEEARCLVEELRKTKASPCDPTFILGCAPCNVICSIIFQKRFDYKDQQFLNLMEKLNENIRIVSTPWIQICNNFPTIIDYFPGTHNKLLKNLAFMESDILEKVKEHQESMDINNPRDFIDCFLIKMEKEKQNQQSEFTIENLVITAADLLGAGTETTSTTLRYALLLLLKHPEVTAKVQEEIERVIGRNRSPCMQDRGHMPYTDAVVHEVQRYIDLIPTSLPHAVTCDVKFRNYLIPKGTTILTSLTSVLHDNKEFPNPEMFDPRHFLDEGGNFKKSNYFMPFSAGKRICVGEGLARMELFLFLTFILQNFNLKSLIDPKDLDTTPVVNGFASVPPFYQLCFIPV

CCOC(=O)C(Cl)Cc1cc(-n2nc(C)n(C(F)F)c2=O)c(F)cc1Cl (stereo not drawn)
active: [5] 50 µM | [6] 41.1 µM | [7] 23.3 µM | [8] 25.5 µM
not listed: [10]
inactive: all other assays above

O=C(Nc1ccccc1)Nc1ccnc(Cl)c1
inactive: [1] | [3] | [4] | [7]
active: [2] 69.9 µM | [5] 88.4 µM | [6] 79 µM | [8] 75.6 µM | [9] 25.4 µM

C=CCC1=C(C)C(OC(=O)C2C(C=C(C)C)C2(C)C)CC1=O (stereo not drawn)
active: [5] 12.1 µM and 90.6 µM and 11.7 µM | [6] 91.5 µM | [7] 85.6 µM | [8] 87.4 µM | [9] 70.6 µM and 76.7 µM and 60.9 µM
inactive: [1] | [2] | [3] | [4] | [6] | [7] | [8]

Oc1ccccc1-c1ccccc1
not listed: [10]
inactive: all other assays above

CNC(=S)S
active: [10] 50 µM | [5] 29.7 µM
inactive: all other assays above

CCOc1cc(Oc2ccc(C(F)(F)F)cc2Cl)ccc1[N+](=O)[O-]
active: [10] 5.27 µM | [5] 34.4 µM | [6] 69.3 µM | [7] 74.2 µM | [8] 35.7 µM | [9] 24.8 µM
inactive: [1] | [2] | [3] | [4]

CC(C)Oc1cc(-n2nc(C(C)(C)C)oc2=O)c(Cl)cc1Cl
inactive: [1] | [2] | [3] | [4]
active: [5] 90.5 µM | [6] 1.44 µM | [7] 86.3 µM | [8] 82.3 µM | [9] 30.8 µM

CCCN(CCC)c1c([N+](=O)[O-])cc(S(N)(=O)=O)cc1[N+](=O)[O-]
active: [2] 79.2 µM | [4] 83.3 µM and 79.5 µM | [5] 11.1 µM and 11.9 µM and 10.7 µM | [6] 8.44 µM and 84.8 µM and 8.78 µM | [8] 95 µM and 82 µM | [9] 15.6 µM and 12.9 µM and 20.1 µM
inactive: [1] | [2] | [3] | [4] | [7] | [8]

CCc1nn(C)c(C(=O)NCc2ccc(C(C)(C)C)cc2)c1Cl
inactive: [3]
active: [1] 50 µM | [2] 16.1 µM | [10] 0.866 µM | [4] 35.8 µM | [5] 0.346 µM | [6] 20.7 µM | [7] 0.414 µM | [8] 5.99 µM | [9] 0.507 µM

CC1=C(C(=O)Nc2ccccc2)SCCO1
active: [5] 45 µM | [9] 74.5 µM
not listed: [10]
inactive: all other assays above

CCOC(=O)CC(SP(=S)(OC)OC)C(=O)OCC (stereo not drawn)
active: [5] 50 µM
not listed: [10]
inactive: all other assays above

CCNc1nc(Cl)nc(NCC)n1
active: [10] 50 µM | [5] 11.3 µM
inactive: all other assays above

C=CCC1=C(C)[C@@H](OC(=O)[C@@H]2[C@@H](C=C(C)C)C2(C)C)CC1=O
active: [5] 85.4 µM | [9] 62.1 µM
inactive: all other assays above

COC(=O)C=C(C)OP(=O)(OC)OC
not listed: [10]
inactive: all other assays above

N#Cc1nn(-c2c(Cl)cc(C(F)(F)F)cc2Cl)c(N)c1S(=O)C(F)(F)F (stereo not drawn)
active: [10] 58.3 µM | [5] 28.9 µM | [6] 29.9 µM | [7] 33 µM | [8] 34.9 µM | [9] 12.9 µM
inactive: [1] | [2] | [3] | [4]

CO/C=C(/C(=O)OC)c1ccccc1Oc1cc(Oc2ccccc2C#N)ncn1
active: [10] 84.5 µM and 65.9 µM and 66.5 µM | [5] 75.2 µM and 72.2 µM and 71.5 µM | [6] 84.1 µM and 83.3 µM and 82.3 µM | [7] 79.9 µM and 79.2 µM and 78.1 µM | [8] 79.1 µM and 79 µM and 93.4 µM | [9] 34.6 µM and 50 µM and 33.2 µM
inactive: [1] | [2] | [3] | [4]

Cc1cc(Cl)ccc1OCC(=O)O
active: [5] 25.5 µM | [6] 24.3 µM | [7] 19.9 µM | [9] 30.9 µM
not listed: [10]
inactive: all other assays above

C#CCOS(=O)OC1CCCCC1Oc1ccc(C(C)(C)C)cc1 (stereo not drawn)
active: [1] 11.4 µM | [2] 29 µM | [4] 31.3 µM | [5] 26.6 µM | [6] 26.3 µM | [7] 29.9 µM | [8] 25.6 µM | [9] 22.6 µM
inactive: [3] | [10]

COP(=S)(OC)Oc1nc(Cl)c(Cl)cc1Cl
active: [10] 66.5 µM
inactive: all other assays above

COP(N)(=O)SC (stereo not drawn)
not listed: [10]
inactive: all other assays above

Cc1c(F)c(F)c(COC(=O)C2C(/C=C(\Cl)C(F)(F)F)C2(C)C)c(F)c1F (stereo not drawn)
active: [9] 72.3 µM
inactive: all other assays above

COc1cnc(OC)n2nc(NS(=O)(=O)c3c(OCC(F)F)cccc3C(F)(F)F)nc12
active: [5] 6.02 µM | [6] 10.8 µM | [9] 30.2 µM
inactive: all other assays above

COC(=O)C(C)Oc1ccc(Oc2ccc(Cl)cc2Cl)cc1 (stereo not drawn)
active: [6] 29.4 µM | [9] 50 µM
not listed: [10]
inactive: all other assays above

C=CC1(C)OC(=O)N(c2cc(Cl)cc(Cl)c2)C1=O (stereo not drawn)
active: [5] 7.99 µM | [6] 18.4 µM | [7] 16.7 µM | [9] 40.1 µM
not listed: [10]
inactive: all other assays above

Cc1ccc(-c2c(Cl)nc(C#N)n2S(=O)(=O)N(C)C)cc1
active: [3] 0.01 µM | [4] 89.8 µM | [5] 5 µM | [6] 5.98 µM | [7] 9.33 µM | [8] 7.78 µM | [9] 5.17 µM
inactive: [1] | [2] | [10]
